# Screening results (PubChem)
# A selection: hits, their analogues and other compounds. The true share with any hit is near 19%.
# HepG2 tox: qHTS for Inhibitors of TGF-b: Cytotox Counterscreen; hit rate 0.76% among 410,000; Potency, µM (top dose mostly 46.1 µM), inactives show at the top dose activity change, negative = cytotoxicity, usual class: cytotoxic; HepG2 CAGA-GFP viability, ATP luminescence, 18 h; further: potency means the concentration at half of the fitted maximal effect
#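 CellTiter-Glo luminescence gave cytotoxicity after 18 hours at 37 degrees C. The cells were HepG2 CAGA-GFP in 1% FBS DMEM, stimulated with 500 pg/mL TGF-beta after compound addition. %Activity was normalised to no-cell wells (complete cell-killing) and DMSO (no toxicity), and curves were fitted and classified.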
# TDP1 cell noCPT: qHTS for Inhibitors of human tyrosyl-DNA phosphodiesterase 1 (TDP1): qHTS in cells in absence of CPT; Potency, µM (highest dose often 46.2 µM), inactives show top-dose activity change, negative = growth inhibition, actives largely listed as inhibitors; AID 686978, 2013; DT40 Tdp1-/- hTDP1 cells, no CPT, ATP luminescence, 48 h; hit rate 15% among 420,000; further: potency means the concentration at half of the fitted maximal effect; on the % scale 0 is the no-effect control and ±100 the full control effect; nearly all actives have a fitted effect of over 55% in size
#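 No-CPT arm: Tdp1-/-;hTDP1 DT40 cells (400/well) plus compounds, incubated ≥48 hr at 37 °C. Readout CellTiter-Glo luminescence.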
# TDP1 cell CPT: qHTS for Inhibitors of human tyrosyl-DNA phosphodiesterase 1 (TDP1): qHTS in cells in presence of CPT; hit rate 12% among 420,000; chicken DT40 Tdp1-/-;hTDP1 cells + 20 nM CPT, ATP luminescence, 48 h; Potency, µM (titrated, usually from 46.2 µM), for inactives: at the highest dose activity change, negative = growth inhibition, hits mostly inhibitors; further: potency means the concentration at half of the fitted maximal effect; on the % scale 0 is the no-effect control and ±100 the full control effect; nearly all actives have a fitted effect of over 55% in size
#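 Cell growth measured by CellTiter-Glo luminescence after a minimum 48 h, 37 C compound exposure with 20 nM CPT in Tdp1-knockout DT40 cells stably expressing hTDP1, seeded 400/well; qHTS titration format.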
# IL1B secr inh: qHTS for Inhibitors of Inflammasome Signaling: IL-1-beta AlphaLISA Primary Screen; activity change, % at 57.5 µM; AID 743279, 2014; hit rate 4.7% among 360,000; THP-1 LPS/ATP IL-1B secretion, AlphaLISA, 16 h; hits give low values; in the data active means activity change below about -50%; inconclusive means mostly about -30% to -49%; further: on the % scale 0 is the no-effect control and ±100 the full control effect
#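 THP-1 cells pretreated 1 hr with compounds (up to 57.5 uM final), then stimulated with LPS (250 ng/mL final) plus ATP (1.25 mM final); secreted IL-1B measured by AlphaLISA after 16 hr, decreased signal indicating inhibition.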
# TGFb inhibitor: qHTS for Inhibitors of TGF-b; Potency, µM (highest dose often 46.1 µM), without a hit: at the top dose activity, negative = inhibition, most hits filed as inhibitors; HepG2 CAGA-GFP TGF-b/SMAD3 reporter, GFP fluorescence, 18 h; TGF-beta stimulated, 500 pg/mL final; AID 588855, 2011; hit rate 1.2% among 410,000; further: potency means the concentration at half of the fitted maximal effect; on the % scale 0 is the no-effect control and ±100 the full control effect; nearly all actives have a fitted effect of over 65% in size
#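 TGF-beta reporter screen: HEPG2 CAGA-GFP, 1% FBS, 500 pg/mL TGF-beta final, 18 h; per-cell GFP summed per well; curves fitted and categorized by class.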
# ASM inhibitor: Inhibitors of Secretory Acid Sphingomyelinase (S-ASM): qHTS | Sphingomyelin phosphodiesterase (Homo sapiens), P17405 | placental ASM, HMU-PC fluorogenic substrate, 60 min | Potency, µM (highest dose often 57.5 µM), without a hit: at the top dose activity change, negative = inhibition, usual class: inhibitors | hit rate 0.006% among 340,000 | AID 504937, 2011; further: potency means the concentration at half of the fitted maximal effect
# Target sequence (P17405 47-631 limits assumed): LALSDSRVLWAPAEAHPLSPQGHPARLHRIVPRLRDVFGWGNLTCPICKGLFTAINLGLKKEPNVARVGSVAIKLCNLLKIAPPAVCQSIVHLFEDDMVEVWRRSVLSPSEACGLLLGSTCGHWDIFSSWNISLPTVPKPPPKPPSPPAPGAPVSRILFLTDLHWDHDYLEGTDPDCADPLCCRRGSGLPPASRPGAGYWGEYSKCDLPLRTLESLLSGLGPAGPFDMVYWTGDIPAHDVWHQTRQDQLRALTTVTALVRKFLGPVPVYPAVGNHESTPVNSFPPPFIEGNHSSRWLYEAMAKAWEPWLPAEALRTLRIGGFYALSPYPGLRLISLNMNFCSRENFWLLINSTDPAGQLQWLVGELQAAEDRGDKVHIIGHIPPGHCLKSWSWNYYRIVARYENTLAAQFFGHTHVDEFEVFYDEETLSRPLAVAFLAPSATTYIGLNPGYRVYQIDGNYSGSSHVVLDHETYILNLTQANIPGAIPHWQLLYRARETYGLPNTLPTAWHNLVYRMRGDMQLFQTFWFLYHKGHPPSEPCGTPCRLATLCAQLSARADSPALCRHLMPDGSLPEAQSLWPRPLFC
#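 Fluorogenic HMU-PC substrate (9 uM final) is turned over by placental ASM in 60 min at 37 C after a 10 min compound preincubation. Reaction ended by alkaline stop (pH 10), with fluorescence read at 386/447 nm.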
# The depositor's hits bear a star; ? = inconclusive; / = no result shown; ! = not active in a repeat. Unless noted, the call rests on the fitted dose curve; in most records, active means well fitted curve in the direction sought with a large enough effect; inconclusive means small, poorly fitted or top-dose-only effect, or another doubt; inactive means no such curve, though single readings can be large; an effect the other way counts as inactive or inconclusive.
SMILES,HepG2 tox,TDP1 cell noCPT,TDP1 cell CPT,IL1B secr inh,TGFb inhibitor,ASM inhibitor
Cc1ccc(S(=O)(=O)N2CCN(Cc3cc(=O)n4nc(-c5ccccc5Cl)sc4n3)CC2)cc1,-19.8%,-16.9%,-1.6%,/,-17.0%,/
Cc1cccc(NC(=O)C2CCN(S(=O)(=O)c3ccc4c(c3)OCCCO4)CC2)n1,2.6%,20.6µM*,?,-11.9,?,1.6%
CCOc1cccc2sc(N(CCN(C)C)C(=O)/C=C/c3cccs3)nc12,-67.6%,23.1µM*,7.31µM*,-103.1*,?,-15.7%
COc1ccc(CNC(=O)C[C@H]2C[C@H](C(=O)N3CCCCC3)[C@@]3(C)c4[nH]c5ccc(Cl)cc5c4CCN3C2=O)cc1OC,-24.8%,11.6µM*,18.4µM*,-56.3*,?,-10.8%
N#C/C(=N\Nc1ccc(Cl)cc1)C(=O)c1ccccc1,-36.3%,10.3µM*,9.2µM*,-52.3*,?,?
Cc1cc(C(=O)CSc2nnnn2-c2ccccc2)c(C)n1-c1ccc2c(c1)OCO2,-19.3%,13µM*,23.1µM*,9.2,?,1.9%
O=C(COC(=O)c1cccs1)Nc1nc(-c2ccccc2)cs1,0.7%,?,2.8%,-5.4,2.0%,-8.1%
O=[N+]([O-])c1ccc(S(=O)(=O)Nc2ccc(S(=O)(=O)N3CCCC3)cc2)cc1,-13.5%,-9.1%,-21.8%,22.2,-5.7%,-2.9%
CC(=O)Nc1nc(-c2ccc3c(c2)CCN3S(C)(=O)=O)cs1,6.9%,?,-20.3%,-27.3,18.1%,4.0%
CC(C)(C)C(=O)Nc1ccc(-c2nc3ccc(NC(=O)C(C)(C)C)cc3[nH]2)cc1,-29.5%,1.16µM*,0.651µM*,/,-14.8%,/
COc1ccc(NC(=O)CSc2c3c(nc4ccccc24)CCC3)c(OC)c1,-26.5%,20.6µM*,?,12.7,-5.9%,-0.2%
CCCCn1c(N)c(N(CCOC)C(=O)CC(NC(=O)c2ccccc2)c2ccccc2)c(=O)[nH]c1=O (configuration not stated),3.4%,3.7%,-10.5%,10.6,34.2%,6.9%
Clc1cccc(N2CCN(c3ncnc4c3nc3n4CCCCC3)CC2)c1,-46.8%,10.3µM*,14.6µM*,/,?,/
O=C1/C(=C\c2ccncc2)CCc2ccccc21,-67.6%,14.6µM*,13µM*,-98.3*,?,1.4%
CN(Cc1cnn(C)c1)C(=O)C1CCC(=O)N(Cc2ccc(Cl)cc2)C1 (configuration not stated),4.6%,-6.4%,-1.6%,0.0,2.1%,2.2%
CCCn1c2ccccc2c2cnn(CC(=O)N3CCCC(C)C3)c(=O)c21 (configuration not stated),-22.5%,?,?,/,-20.8%,/
COc1ccc(S(=O)(=O)N2CCOC2CNC(=O)C(=O)NCc2ccc(F)cc2)cc1OC (configuration not stated),5.2%,?,-22.9%,2.3,15.3%,-2.1%
CC1CCC(C(C)C)C(OCC(O)CN2CCN(Cc3ccccc3)CC2)C1 (configuration not stated),-21.9%,14.6µM*,13µM*,?,-3.2%,-0.2%
N#Cc1cccnc1N1CCN(C(C(=O)NC2CCCC2)c2ccc(F)cc2)CC1 (configuration not stated),/,?,?,0.2,/,/
CC(/C=N/NC(=O)c1cc(-c2ccccc2)nc2ccccc12)=C\c1ccco1,-32.0%,0.731µM*,2.31µM*,-12.1,?,-11.8%
COc1ccc(C)cc1Nc1nc(N)c2cc(OC)c(OC)cc2n1,-170.2%,23.1µM*,4.61µM*,-92.4*,?,-0.8%
Fc1cccc(/C=N/Nc2nccnc2Cl)c1,-95.8%,14.6µM*,11.6µM*,0.0,15.5%,10.4%
CN(CCc1ccccc1)C(=O)c1cccc(NC(=O)Cc2cccc(NC(=O)C3CCN(C(=O)C4CCC4)CC3)c2)c1,10.6%,14.6µM*,?,1.0,-21.7%,-3.7%
Cc1ccc(Nc2nnc(-c3ccc(C)c(S(N)(=O)=O)c3)c3ccccc23)cc1,7.8%,/,/,/,10µM*,/
Cc1cccc(-c2nn3c(=O)cc(CN4CCN(S(=O)(=O)c5ccc(Cl)cc5)CC4)nc3s2)c1,-20.9%,16.4µM*,3.1%,/,-18.4%,/
SMILES,HepG2 tox,TDP1 cell noCPT,TDP1 cell CPT,IL1B secr inh,TGFb inhibitor,ASM inhibitor
COC(=O)CNc1cccc(C(F)(F)F)c1,18.0%,-11.2%,10.3%,8.7,-3.1%,3.5%
Clc1ccc(-c2noc(CN(Cc3ccccn3)CC3CCCO3)n2)cc1 (configuration not stated),-1.5%,16.4µM*,?,5.3,0.9%,-3.3%
CCOC(=O)c1ccc(N2C(=O)C(CC(=O)NC)N(CCc3ccc(OC)c(OC)c3)C2=S)cc1 (configuration not stated),-13.9%,?,?,?,-5.7%,-9.6%
O=C(O)c1cc(N/N=C/c2c(O)ccc3ccccc23)ccc1Cl,-0.9%,10.4%,-23.8%,19.4,0.7%,10.7%
CC1=CC2=NC(=O)/C(=C\c3cn(C)c4ccccc34)C(=N)N2O1,0.5%,1.9%,-25.9%,-5.5,1.9%,35.6%
CC(O)(c1ccccc1)c1nc(-c2ccccc2)cs1 (configuration not stated),-21.3%,?,20.6µM*,0.0,-26.7%,/
C[C@]12c3[nH]c4ccc(Cl)cc4c3CCN1C(=O)[C@@H](CC(=O)NCCc1ccccn1)C[C@@H]2C(=O)N1CCOCC1,8.9%,-28.9%,?,-26.7,-21.3%,2.4%
